Screening results: PubChem, several laboratories
Platelet DG rel = platelet dense granule release activity; inhibition, %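 (compounds screened at 7.5 µM in platelet-rich plasma)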; hit rate 0.22% among 300,000; human platelet-rich plasma, SFLLRN dense granule ATP release, luminescence;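 active means mean replicate score, as percent of positive control, at or above 50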
CHT inh = human CHT choline transport inhibition; B-score at 10 µM; hit rate 0.86% among 310,000; CHT-expressing cells, membrane potential dye, choline response; hits give low values;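 active means B-score over 3 SD under the library average, and starting fluorescence ratio not unusually high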;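 further: choline stimulus applied at its EC90 after an EC20 pre-addition; B-score computed on integrated fluorescence ratio after choline addition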
CHT allo act = human CHT allosteric activation; Q9GZV3; CHT-expressing cells, membrane potential dye, choline EC20; hits give high values; LV-AA mutant CHT in HEK293 cells; B-score at 10 µM; hit rate 0.49% among 310,000;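 active means initial fluorescence not abnormally high and integrated response B-score, plate-corrected, over 3 SD above library mean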
HIF activator = HIF pathway transcriptional activation; U2OS HRE-luciferase reporter, luminescence; normalized: DMSO 0%, desferrioxamine 100%; activation, % at 7.5 µM (by protocol); hit rate 0.32% among 300,000; AID 1910;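 active means mean activation of at least 10% of the iron chelator positive control signal, with at least half of replicates also reaching 10%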
VLA-4 inh = inhibition in a human VLA-4 binding assay | P13612 | VLA-4 expressing cells, ligand binding flow cytometry | inhibition, % (about 7 µM as worked out from the volumes in the protocol) | hit rate 0.2% among 330,000 | AID 2557; in the data active means inhibition above about 50%
Target sequence (P13612 whole entry, looked up): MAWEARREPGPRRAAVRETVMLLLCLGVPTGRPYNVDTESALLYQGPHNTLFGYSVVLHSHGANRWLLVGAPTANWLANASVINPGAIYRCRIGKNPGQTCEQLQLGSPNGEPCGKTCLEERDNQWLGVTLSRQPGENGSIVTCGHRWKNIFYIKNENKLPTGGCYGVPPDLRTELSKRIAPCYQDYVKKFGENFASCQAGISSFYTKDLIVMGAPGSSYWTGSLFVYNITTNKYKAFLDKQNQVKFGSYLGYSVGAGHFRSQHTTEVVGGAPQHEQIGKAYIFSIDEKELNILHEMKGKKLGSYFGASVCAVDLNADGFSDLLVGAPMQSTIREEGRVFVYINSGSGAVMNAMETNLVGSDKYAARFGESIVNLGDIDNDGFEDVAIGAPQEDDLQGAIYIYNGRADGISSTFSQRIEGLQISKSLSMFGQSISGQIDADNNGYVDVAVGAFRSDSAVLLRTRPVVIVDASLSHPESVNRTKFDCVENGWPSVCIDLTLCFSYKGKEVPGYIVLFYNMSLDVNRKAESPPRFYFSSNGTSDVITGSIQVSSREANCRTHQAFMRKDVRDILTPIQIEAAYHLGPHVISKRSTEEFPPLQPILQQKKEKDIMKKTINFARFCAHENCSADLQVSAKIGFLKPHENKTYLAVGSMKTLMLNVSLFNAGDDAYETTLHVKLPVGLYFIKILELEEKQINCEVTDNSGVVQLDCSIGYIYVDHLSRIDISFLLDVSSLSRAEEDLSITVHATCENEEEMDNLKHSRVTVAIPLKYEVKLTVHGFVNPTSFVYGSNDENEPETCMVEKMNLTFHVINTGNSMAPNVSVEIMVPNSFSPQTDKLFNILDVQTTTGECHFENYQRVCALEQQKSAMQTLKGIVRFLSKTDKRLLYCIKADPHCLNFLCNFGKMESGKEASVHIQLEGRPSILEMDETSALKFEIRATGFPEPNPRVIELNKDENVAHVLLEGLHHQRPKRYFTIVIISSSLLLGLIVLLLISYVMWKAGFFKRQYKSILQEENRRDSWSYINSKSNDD
AI-2 QS mod = modulates the Vibrio harveyi AI-2 quorum sensing system | activity change, % at 7.5 µM | hit rate 0.4% among 300,000 | Vibrio harveyi JMH597 AI-2 luminescence/OD600 ratio, 9 h; hits give low values; strain lacks LuxN and CqsS sensors; 0 = neutral-control median; in the data active means activity change below about -75%, passing the limit was not always enough;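 further: luminescence divided by OD600 gain over 9 h not by final OD600 alone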
VLA-4 mod pick = human VLA-4 allosteric modulation in cherry picked compounds; shares compounds with VLA-4 inh; U937 cells, HUTS-21 LIBS mAb binding, flow cytometry; LDV ligand present at threefold Kd; inhibition, % at 6.7 µM; hit rate 2% among 1,300; in the data active means inhibition above about 40%;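 further: 0% = ligand without compound and 100% = no ligand background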
Starred values were filed as active, the others as inactive; i = inactive; . = no result shown; ! = repeats disagree. Hits are enriched below; roughly 2.2% of the tested compounds scored in any of these assays.

SMILES	Platelet DG rel	CHT inh	CHT allo act	HIF activator	VLA-4 inh	AI-2 QS mod	VLA-4 mod pick
Cc1ccccc1-c1nc2cc(Cl)ccc2c(=O)o1	1.5	i	i	0.1	40.2	22.0	-15.1
CCOCCCNC(=O)/C(C#N)=C/c1ccc(Cl)c([N+](=O)[O-])c1	16.4	i	i	2.3	59.1*	11.8	36.2
COc1ccc(-c2nc(C)ncc2-c2ccc(Cl)cc2)c(O)c1	-10.1	i	i	1.2	67.7*	-6.8	20.6
CN(Cc1ccc2c(c1)OCCO2)C(=O)CSc1ncnc2sccc12	.	.	.	.	-9.5	.	.
CN(C)c1nc(Nn2cnnc2)nc(N(C)C)n1	-2.6	i	i	-1.1	-1.1	1.3	.
COc1ccc2[nH]c(S(=O)Cc3ncc(C)c(OC)c3C)nc2c1 (centres undefined)	2.3	i	i	0.7	53.6*!	-7.8	-6.2
NC(=O)c1ccccc1NC(=O)c1cc(S(=O)(=O)N2CCCCC2)ccc1N1CCOCC1	.	.	.	.	6.0	.	-4.1
CC(=O)Oc1ccc(NC(=O)Cc2ccccc2)c(C(=O)O)c1	21.3	i	i	-0.1	51.6*	15.4	-1.6
CCc1nnc(NC(=O)OCc2ccccc2)s1	-1.9	i	i	0.5	56.7*	15.6	-0.8
CCOC(=O)C1(CCOc2ccccc2)CCN(Cc2ccc(OC)cc2)CC1	1.7	i	i	-0.8	-3.2	23.5	.
Nc1nc(F)nc2c1ncn2[C@@H]1O[C@H](CO)[C@@H](O)[C@H]1O	77.3*	i	i	-3.4	6.2	18.5	1.2
O=C(CCn1nc(-c2ccc(Cl)cc2)ccc1=O)N1CCN(c2ccccc2)CC1	-6.9	i	i	4.2	7.8	11.2	.
Cc1ccc(CNC(=O)C2CCCCN2S(=O)(=O)c2ccccc2)cc1 (centres undefined)	-4.0	i	i	-1.6	54.7*	27.4	16.1
O=C(Cn1c(=O)cnc2ccccc21)N1CCN(S(=O)(=O)c2ccccc2Br)CC1	-17.8	i	i	0.0	-2.5	-4.0	.
CCOC(=O)CNc1c(-c2ccc(OC)cc2)nc2ccc(Cl)cn12	9.2	i	i	1.4	-9.7	21.0	.
COc1ccc(C2=Nn3c(nnc3-c3ccc(OC)cc3)SC2)cc1	1.6	i	i	-0.1	54.0*	15.2	32.9
Cc1nn(C)c(C)c1S(=O)(=O)N(CC(=O)NCc1ccco1)c1ccc(C(C)C)cc1	7.4	i	i	-0.2	64.2*	10.3	6.7
Cc1ccc(C)c(NC(=O)c2cc(S(=O)(=O)N3CCCCC3)ccc2N2CCOCC2)c1	.	.	.	.	50.9*	.	3.8
COCCNC(=O)c1ccccc1NC(=O)c1ccccc1SC	13.5	i	i	-0.3	5.3	18.6	.
CN1CCN(c2c(/C=N/O)c3ccccc3n2C)CC1	1.9	i	i	0.6	0.7	24.2	.
c1ccc(-c2sc3ccccc3c2-c2ccc(OCCN3CCCCC3)cc2)cc1	.	.	.	.	17.4	.	-7.6
CCN1C(=NCCOC)N[C@@H](c2cccc(C(F)(F)F)c2)C(C(=O)OC)=C1C	.	.	.	.	9.7	.	.
Cc1cc(Oc2ccccc2)nc(SCC(=O)Nc2ccccc2)n1	-1.5	i	i	0.3	70.4*	24.4	6.5
O=C1COc2ccc(S(=O)(=O)Nc3ccc4c(c3)OCO4)cc2N1	4.2	i	i	0.2	12.3	-69.1	.
O=C(CN1CCN(C(=O)C2CCCO2)CC1)Nc1ccc(Cl)c(Cl)c1 (centres undefined)	12.9	i	i	-0.1	-3.1	17.5	.
SMILES	Platelet DG rel	CHT inh	CHT allo act	HIF activator	VLA-4 inh	AI-2 QS mod	VLA-4 mod pick
Oc1ccc(/C=N/NC(=S)Nc2cccnc2)cc1	10.3	i	i	1.1	7.0	8.0	.
Cc1nc(N2CCCCC2)c2c(C)c(C(=O)Nc3ccc4c(c3)OCCO4)sc2n1	5.4	i	i	0.2	-0.7	20.8	.
CN(Cc1ccccc1)C(=O)CN(C)S(=O)(=O)c1ccc(F)cc1	8.7	i	i	-1.0	9.9	13.3	0.0
O=C(c1ccc(Cl)c(NC2=NC3CS(=O)(=O)CC3S2)c1)N1CCN(c2ccccc2)CC1 (centres undefined)	-15.2	i	i	0.0	-3.2	6.4	-0.1
COC(=O)c1ccc(C(=S)N2CCCCC2)cc1	2.0	i	i	-0.4	57.3*	6.8	4.4
O=C(COC(=O)c1ccccc1)NC1CCCCCC1	.	.	.	.	-0.6	.	-3.5
c1ccc(C(Cc2nc(-c3cccnc3)no2)c2ccccc2)cc1	10.1	i	i	0.3	92.4*	7.6	-3.9
O=C1CCc2ccc(NC(=O)C3CC3)cc2N1	-0.3	i	i	-0.9	54.6*	24.0	-9.5
COc1ccc(S(=O)(=O)NCc2ccccc2Cl)cc1OC	9.4	i	i	0.1	93.0*	3.5	0.4
COc1ccc(C(=O)Nc2ccccc2C(=O)NC(Cc2ccc(O)cc2)C(=O)NNC(=O)c2ccncc2)cc1 (centres undefined)	-1.1	i	i	0.2	56.1*	3.8	0.6
COc1cc2c(cc1OC)-c1cc(Nc3ccc(C(=O)O)cc3)nc(=O)n1CC2	5.4	i	i	-1.1	5.2	12.4	.
CCS(=O)(=O)c1ccc(N)cc1	18.4	i	i	0.0	57.5*	7.4	7.3
CC1CN(c2ccc([N+](=O)[O-])cc2C#N)CC(C)O1 (centres undefined)	0.1	i	i	-0.3	9.9	6.9	.
COC(=O)c1ccc(C)c(NC(=O)CN(c2ccccc2)S(=O)(=O)N(C)C)c1	-4.1	i	i	0.5	1.2	10.3	.
Cc1c(NC(=O)COC(=O)c2ncc(Cl)c(Cl)c2Cl)c(=O)n(-c2ccccc2)n1C	3.7	i	i	-0.1	3.0	16.3	.
CCc1ccc(C2C3=C(CC(C)(C)CC3=O)Nc3c2c(=O)[nH]c2nc(C)nn32)cc1 (centres undefined)	1.9	i	i	0.0	57.0*	40.9	6.4
Cc1cc(C)n(-c2nc(NC(C)C)nc(NC(C)C)n2)n1	11.7	i	i	0.5	57.0*	27.9	4.7
Cc1ccc2nc(C)c3c(c2c1)SCC3	-2.3	i	i	-0.4	7.3	-0.5	.
O=C1Cc2cc(S(=O)(=O)NCc3ccc(F)cc3)ccc2N1	.	.	.	.	-1.6	.	0.0
NS(=O)(=O)c1cc(C(=O)OCC(=O)Nc2ccc(Cl)cc2[N+](=O)[O-])ccc1Cl	0.0	i	i	0.2	52.2*	27.0	7.2
COc1cccc(N=CC2=C(O)CCCC2=O)c1	2.8	i	i	1.3	-6.9	36.3	.
Cc1c(O)ccc2c(CN3CCOCC3)cc(=O)oc12	17.5	i	i	.	4.6	8.9	.
